# According to PubChem BioAssay (NCATS):
# Inconclusive results are not listed. Unmarked numbers belong to inactive results. Activity calls are given as the source filed them. The call rests on the fitted dose curve; in most records, active means well fitted cell-killing curve with a large enough effect; inconclusive means small, poorly fitted or top-dose-only effect; inactive means no such curve, though single readings can be large or run the other way.
# Assay: qHTS of pediatric cancer cell lines to identify multiple opportunities for drug repurposing: Primary screen for Rh30 cells (AID 1347107); further: nearly all actives have a fitted effect of over 75% in size
# Conditions: Rh30 rhabdomyosarcoma viability, CellTiter-Glo luminescence, 48 h; series mostly up to 46 µM; activity change, negative = cytotoxic: at the top concentration
# In short: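 Cells (500-1,000/well) in growth media were settled 5 h at 37 degrees C, then given compounds for 48 h. Viability was read as CellTiter-Glo luminescence. Primary runs used MIPE at 11 points (0.78 nM-46 µM) and NPC at 8 points (0.59 nM-46 µM); follow-ups used 11 points.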
# On the % scale 0 is the no-effect control and ±100 the full control effect; potency means the concentration at half of the fitted maximal effect.
Compound,"activity change, negative = cytotoxic",Potency
O=C(CS)Nc1ccccc1,-22.8%,–
c1ccc(CCNc2nc(-c3ccccc3)cs2)cc1,-17.3%,–
Cc1c(Nc2ncccc2C(=O)O)cccc1C(F)(F)F,20%,–
Nc1ccc([N+](=O)[O-])cc1O,18.7% [at 92.7 µM],–
CN(C)[C@@H]1C(=O)C(C(=O)NCN2CCCC2)=C(O)[C@@]2(O)C(=O)C3=C(O)c4c(O)cccc4[C@@](C)(O)C3C[C@@H]12 (some centres undefined),12.6%,–
O=C(O)c1cc(O)c(O)c(O)c1,15%,–
O=C(OCc1ccccc1)c1ccccc1,16.1%,–
O=C(O)Cc1cccc(-c2cc(CCCCCCc3ccc(O[C@H]4O[C@H](CO)[C@@H](O)[C@H](O)[C@@H]4O)c(-c4cccc(CC(=O)O)c4)c3)ccc2O[C@H]2O[C@H](CO)[C@@H](O)[C@H](O)[C@@H]2O)c1,18.7% [at 0.597 µM],–
CCCCCCCCCCCCCCCCCC(=O)O,20.9%,–
CN(C)c1ccc(C(=C2C=CC(=[N+](C)C)C=C2)c2ccccc2)cc1,–,473 nM (active)
O=C(/C=C/c1ccccc1)NCCO,10.6%,–
CCCCCCCCCCCCCCCC(=O)OC(C)C,20.6%,–
COC(=O)Nc1nc2ccc(C(=O)C3CC3)cc2[nH]1,6.06%,–
CCCOC(=O)c1ccc(O)cc1,27.5% [at 92.7 µM],–
C=CCCCCCCCCC(=O)O,22.7%,–
CN(C)c1ccc(N=NS(=O)(=O)O)cc1,18.1% [at 92.7 µM],–
COc1cc2c3cc1Oc1cc(ccc1O)C[C@@H]1c4c(cc(OC)c(O)c4Oc4ccc(cc4)C[C@@H]3N(C)CC2)CC[N+]1(C)C,6.69%,–
O=C(O)/C=C\C(=O)O,13.4%,–
CCCCCCCCCCCCOCCO,18.2%,–
